The text below walks through data of paper PMC11024108.

Test [1] has as its target Proteasome subunit beta type-4 (UniProt P99026). Kind of test: cross-link between two proteins; cross-linking mass spectrometry.
For test [2], the target named is Proteasome subunit beta type-7 (UniProt P70195). The description is as above.
Test [3] addresses Putative protein FAM10A5 (UniProt Q8NFI4). Described as above.
Test [4] addresses RCC1-like G exchanging factor-like protein (UniProt Q96I51). The description is as above.
The target in test [5] is Radixin (UniProt P35241). Described as above.
In test [6] the target is Ragulator complex protein LAMTOR3 (UniProt Q9UHA4). The test is described as above.
Test [7] concerns the target Ras-related protein Rab-3A (UniProt P63011). The description is as above.
In test [8] the target is Rho guanine nucleotide exchange factor 7 (UniProt Q9ES28). Described as above.
In test [9] the target is Ribosome-binding protein 1 (UniProt Q9P2E9). The test is described as above.
Test [10] deals with S-adenosylhomocysteine hydrolase-like protein 1 (UniProt Q80SW1). Described as above.
The target of test [11] is Septin-10 (UniProt Q9P0V9). The description is as above.
The target in test [12] is Septin-2 (UniProt Q15019). The description is as above.
In test [13] the target is Septin-8 (UniProt Q8CHH9). The description is as above.
Test [14] has as its target Small ribosomal subunit protein mS40 (UniProt Q9Y676). The description is as above.
Test [15] concerns the target Sodium/potassium-transporting ATPase subunit alpha-1 (UniProt Q8VDN2). The description is as above.
The target in test [16] is Sodium/potassium-transporting ATPase subunit alpha-2 (UniProt Q6PIE5). Described as above.
Test [17] addresses Spectrin alpha chain, non-erythrocytic 1 (UniProt P16546). The test is described as above.
Test [18] deals with Splicing factor 3B subunit 2 (UniProt Q13435). The test is described as above.
Test [19] concerns the target Ras-related protein Rab-5C (UniProt P51148). Kind of test: cross-linking mass spectrometry.
Test [20] concerns the target T-complex protein 1 subunit gamma (UniProt P49368). Kind of test: cross-linking mass spectrometry.
In test [21] the target is tRNA-splicing ligase complex subunit RTRAF (UniProt Q9Y224). As to the kind of experiment: cross-linking mass spectrometry.
In test [22] the target is Succinate--CoA ligase [ADP-forming] subunit beta, mitochondrial (UniProt Q9P2R7). Kind of test: cross-link between two proteins; cross-linking mass spectrometry.
Test [23] addresses Synapsin-2 (UniProt Q64332). Described as above.
Test [24] addresses Vesicle-associated membrane protein 1 (UniProt Q62442). The test is described as above.
Test [25] has as its target Synapsin-3 (UniProt Q8JZP2). Described as above.
Test [26] concerns the target Synaptic vesicle glycoprotein 2A (UniProt Q9JIS5). The test is described as above.
Test [27] addresses Synaptopodin (UniProt Q8CC35). The test is described as above.
For test [28], the target named is Synaptotagmin-2 (UniProt P46097). Described as above.
Test [29] has as its target T-complex protein 1 subunit beta (UniProt P80314). The description is as above.
Test [30] concerns the target T-complex protein 1 subunit delta (UniProt P80315). The test is described as above.
The target of test [31] is T-complex protein 1 subunit theta (UniProt P42932). The test is described as above.
Test [32] has as its target T-complex protein 1 subunit epsilon (UniProt P80316). Described as above.
In test [33] the target is T-complex protein 1 subunit gamma (UniProt P80318). The test is described as above.
For test [34], the target named is T-complex protein 1 subunit zeta (UniProt P80317). The description is as above.
For test [35], the target named is Talin-2 (UniProt Q71LX4). Described as above.
In test [36] the target is Thioredoxin domain-containing protein 5 (UniProt Q8NBS9). The description is as above.
In test [37] the target is Transcriptional activator protein Pur-alpha (UniProt P42669). The test is described as above.
The target of test [38] is Translation machinery-associated protein 7 (UniProt Q9Y2S6). Described as above.
The target of test [39] is Transmembrane emp24 domain-containing protein 5 (UniProt Q9Y3A6). The test is described as above.
In test [40] the target is Trifunctional enzyme subunit alpha, mitochondrial (UniProt P40939). Described as above.
Test [41] has as its target Tubulin alpha-1A chain (UniProt P68369). Described as above.
Test [42] deals with UDP-glucose:glycoprotein glucosyltransferase 1 (UniProt Q9NYU2). Described as above.
Test [43] addresses Ubiquitin-like protein NEDD8 (UniProt Q15843). The test is described as above.
For test [44], the target named is V-type proton ATPase subunit C 1 (UniProt Q9Z1G3). The description is as above.
Test [45] deals with V-type proton ATPase subunit F (UniProt Q9D1K2). The description is as above.
Test [46] deals with V-type proton ATPase subunit D (UniProt P57746). The description is as above.
Test [47] deals with V-type proton ATPase subunit E 1 (UniProt P50518). The test is described as above.
Test [48] addresses V-type proton ATPase subunit G 1 (UniProt Q9CR51). The description is as above.
The target in test [49] is V-type proton ATPase subunit G 2 (UniProt Q9WTT4). Described as above.
Test [50] concerns the target V-type proton ATPase subunit H (UniProt Q8BVE3). The description is as above.
Test [51] addresses Vesicle transport through interaction with t-SNAREs homolog 1B (UniProt Q9UEU0). Described as above.
Test [52] concerns the target Vesicle-associated membrane protein-associated protein A (UniProt Q9WV55). Described as above.
Test [53] concerns the target Vimentin (UniProt P08670). The test is described as above.
The target of test [54] is tRNA-splicing ligase complex subunit RTRAF (UniProt Q9CQE8). The test is described as above.
The target in test [55] is Cytochrome c oxidase assembly factor 7 (UniProt Q96BR5). As to the kind of experiment: mass-spectrometry hit list; affinity purification or IP with mass spectrometry; cross-linking mass spectrometry.

Take Proteasome subunit beta type-7, P70195: the “listed as a hit” value in test [1] is on record as “yes”.

For the substance Proteasome subunit beta type-1, O09061, the “listed as a hit” value in test [2] is given as “yes”.

With Hsc70-interacting protein, P50502, in test [3], the “listed as a hit” value is “yes”.

“Nucleoside diphosphate kinase 6, mitochondrial, O75414”: the “listed as a hit” value in [4] is reported as “yes”.

Turning to Moesin, P26038, in [5], the “listed as a hit” value is reported as “yes”.

For “ADP-ribosylation factor-like protein 8B, Q9NVJ2”, the “listed as a hit” value in test [6] is given as “yes”.

With Ras-related protein Rab-3C, P62823, the “listed as a hit” value in [7] is given as “yes”.

“ARF GTPase-activating protein GIT1, Q68FF6”: in test [8], the “listed as a hit” value is “yes”.

Turning to “Dual E2 ubiquitin-conjugating enzyme/E3 ubiquitin-protein ligase BIRC6, Q9NR09”, in test [9], the “listed as a hit” value is “yes”.

For the substance “S-adenosylhomocysteine hydrolase-like protein 2, Q68FL4”, the “listed as a hit” value in [10] is “yes”.

With Septin-2, Q15019, the “listed as a hit” value in test [11] is “yes”.

Take Septin-6, Q14141: the “listed as a hit” value in [12] is given as “yes”.

Take Septin-11, Q8C1B7: in test [13], the “listed as a hit” value is listed as “yes”.

As for “Haloacid dehalogenase-like hydrolase domain-containing protein 3, Q9BSH5”, in [14], the “listed as a hit” value is on record as “yes”.

On to “FXYD domain-containing ion transport regulator 7, P59648”, for which, in [15], the “listed as a hit” value was “yes”.

Take “Excitatory amino acid transporter 1, P56564”: the “listed as a hit” value in test [16] was “yes”.

In the case of “Spectrin beta chain, erythrocytic, P15508”, in test [17], the “listed as a hit” value was “yes”.

As to “U2 small nuclear ribonucleoprotein B'', P08579”, the “listed as a hit” value in [18] was “yes”.

Take Ras-related protein Rab-5A, P20339: in test [19], the “listed as a hit” value is listed as “yes”.

With Programmed cell death protein 5, O14737, the “listed as a hit” value in [20] is “yes”.

In the case of ATP-dependent RNA helicase DDX1, Q92499, the “listed as a hit” value in [21] is “yes”.

Regarding “Succinate--CoA ligase [ADP/GDP-forming] subunit alpha, mitochondrial, P53597”, the “listed as a hit” value in [22] is on record as “yes”.

For the substance Synapsin-1, O88935, the “listed as a hit” value in test [23] and in test [24] was “yes” each time.

With Synapsin-2, Q64332, the “listed as a hit” value in [25] is recorded as “yes”.

Synaptophysin, Q62277: in test [26], the “listed as a hit” value is on record as “yes”.

Alpha-actinin-1, Q7TPR4: the “listed as a hit” value in test [27] is listed as “yes”.

For Synaptotagmin-1, P46096, the “listed as a hit” value in [28] is given as “yes”.

Regarding T-complex protein 1 subunit eta, P80313, the “listed as a hit” value in [29] is “yes”.

In the case of “T-complex protein 1 subunit alpha, P11983”, the “listed as a hit” value in [30] and in [31] was “yes” throughout.

Take “T-complex protein 1 subunit beta, P80314”: the “listed as a hit” value in test [30] and in test [32] was “yes” in each case.

Turning to “T-complex protein 1 subunit delta, P80315”, the “listed as a hit” value in [32] is listed as “yes”.

As for “T-complex protein 1 subunit zeta, P80317”, in [33], the “listed as a hit” value is listed as “yes”.

Take “T-complex protein 1 subunit theta, P42932”: the “listed as a hit” value in test [34] is recorded as “yes”.

Consider Talin-1, P26039, for which, in [35], the “listed as a hit” value is given as “yes”.

Peroxiredoxin-4, Q13162: the “listed as a hit” value in test [36] is “yes”.

“Transcriptional regulator protein Pur-beta, O35295”: the “listed as a hit” value in test [37] is “yes”.

Nuclease EXOG, mitochondrial, Q9Y2C4: the “listed as a hit” value in test [38] is on record as “yes”.

Take “Transmembrane emp24 domain-containing protein 9, Q9BVK6”: the “listed as a hit” value in [39] was “yes”.

On to ADP/ATP translocase 3, P12236, for which, in test [40], the “listed as a hit” value is “yes”.

In the case of Tubulin alpha-4A chain, P68368, in test [41], the “listed as a hit” value is on record as “yes”.

With Selenoprotein F, O60613, in test [42], the “listed as a hit” value is “yes”.

As to Cullin-2, Q13617, in [43], the “listed as a hit” value is on record as “yes”.

As for V-type proton ATPase subunit D, P57746, the “listed as a hit” value in [44] and in test [45] was “yes” throughout.

“V-type proton ATPase catalytic subunit A, P50516”: the “listed as a hit” value in [46] and in test [47] was “yes” each time.

Consider “V-type proton ATPase subunit E 1, P50518”, for which the “listed as a hit” value in [48] and in test [49] was “yes” throughout.

For the substance “V-type proton ATPase subunit B, brain isoform, P62814”, in test [50], the “listed as a hit” value is given as “yes”.

Take “Vesicle-associated membrane protein 7, P51809”: the “listed as a hit” value in test [51] is on record as “yes”.

Take “Vesicle-associated membrane protein-associated protein B, Q9QY76”: the “listed as a hit” value in [52] is on record as “yes”.

As for “Neurofilament medium polypeptide, P07197”, the “listed as a hit” value in test [53] is “yes”.

RNA-splicing ligase RTCB, Q99LF4: the “listed as a hit” value in [54] is on record as “yes”.

Turning to MICOS complex subunit MIC60, Q16891, the “listed as a hit” value in test [55] is “yes”.
